# Whole data set: some 81,000 sequences, median “one-hybrid fitness for binding NBS DNA” near -0.1, cut for the highest 2% near 0.36. What follows is part of a selection rich in the highest values, with near analogues and random picks from the rest.
# B1: Caulobacter ParB omega fusion; a variant is named by its letters at X, in order, B8GW30 (parent)
# chain: MESVVVGEPGMSEGRRGLGRGLSALLGEVDAAPAQAPGEQLGGSREAPIEILQRNPDQPRRTFREEDLEDLSNSIREKGVLQPILVRPSPDTAGEYQIVAGERAWRAAQRAGLKTVPIMVRELDDLAVLEIGIIENVQRADLNVLEEALSYKVLMEKFERTQENIAQTIGKSXSHVANXMRLLXLPDEVQSYLVSGELTAXHARAIAAAADPVALAKQIIEGGLSVRETEALARKAPNLSAGKSKGGRPPRVKDTDTQALESDLSSVLGLDVSIDHRGSTGTLTITYATLEQLDDLCNRLTRGI
# Variants of: B1
# Experiment: one-hybrid fitness for binding NBS DNA (the Noc-binding site; scaled: cognate 1, non-cognate 0); higher = stronger binding
# Conditions: with NBS DNA site
# Outline: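 The reporter was HIS3, with the binding site 19 bp from the promoter, in E. coli USO used for bacterial one-hybrid selection of Caulobacter ParB libraries with four specificity codons randomised. Growth was on M9 lacking histidine, with 0.1 mM IPTG and 5 mM 3-AT, for 48 hours at 37°C. Illumina sequencing covered plasmids before and after selection; three replicate libraries were pooled and variants with under 10 reads dropped. A fitness score is the log change in variant-to-wild-type read ratio, rescaled to the cognate and non-cognate references.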
row,Variant,one-hybrid fitness for binding NBS DNA
1,MRQS,≤ 0.2
2,MFRF,≤ 0.2
3,LRHC,≤ 0.2
4,KHAS,≤ 0.2
5,CVNW,≤ 0.2
6,REMW,≤ 0.2
7,AEIR,≤ 0.2
8,IEPR,0.427
9,TEPR,≤ 0.2
10,IEYR,≤ 0.2
11,AEPR,0.408
12,IEPS,≤ 0.2
13,LSRY,≤ 0.2
14,SFFN,≤ 0.2
15,EDND,≤ 0.2
16,AQKT,≤ 0.2
17,RRPR,0.605
18,RCIR,0.294
19,RCPR,≤ 0.2
20,RRID,≤ 0.2
21,RRIR,0.686
22,RRPP,≤ 0.2
23,WWTF,≤ 0.2
24,WLEG,≤ 0.2

row,Variant,one-hybrid fitness for binding NBS DNA
1,FKSG,≤ 0.2
2,IVTP,≤ 0.2
3,PVGL,≤ 0.2
4,RSMS,0.351
5,RKMD,≤ 0.2
6,RTMH,≤ 0.2
7,RCMS,0.412
8,RHMS,0.386
9,RPMS,≤ 0.2
10,RKMN,≤ 0.2
11,RHMH,≤ 0.2
12,RKMS,0.586
13,RTMS,0.452
14,RHMD,≤ 0.2
15,RTMD,≤ 0.2
16,WRRW,≤ 0.2
17,DIYS,≤ 0.2
18,HNSK,≤ 0.2
19,TLTK,≤ 0.2
20,QTNQ,0.377
21,QSNY,≤ 0.2
22,QTNN,0.327
23,QTNH,0.495
24,QTDY,≤ 0.2

row,Variant,one-hybrid fitness for binding NBS DNA
1,QTNS,0.629
2,QTNF,0.244
3,QTDQ,≤ 0.2
4,QTDH,0.335
5,QTDS,0.331
6,QCNQ,0.222
7,QTNY,0.431
8,HFFR,≤ 0.2
9,RCTP,≤ 0.2
10,EWRC,≤ 0.2
11,YVHE,≤ 0.2
12,VDSG,≤ 0.2
13,HSAM,≤ 0.2
14,VVYR,≤ 0.2
15,RMAH,≤ 0.2
16,RTAD,≤ 0.2
17,RMAN,≤ 0.2
18,RCAW,0.431
19,RTAP,≤ 0.2
20,RSAW,≤ 0.2
21,RSAD,≤ 0.2
22,RSAS,0.424
23,RPAW,≤ 0.2
24,RMAS,0.405

row,Variant,one-hybrid fitness for binding NBS DNA
1,RTAS,0.454
2,RSAP,≤ 0.2
3,SWHQ,≤ 0.2
4,IRHW,≤ 0.2
5,EMAM,≤ 0.2
6,DYQG,≤ 0.2
7,TGTL,≤ 0.2
8,WNAL,≤ 0.2
9,RAAS,0.368
10,RIAS,0.345
11,RLAP,≤ 0.2
12,RAAH,≤ 0.2
13,RLAS,0.383
14,RAAD,≤ 0.2
15,RCAS,0.476
16,RLAH,≤ 0.2
17,RHAN,≤ 0.2
18,RPAS,≤ 0.2
19,RHAS,0.433
20,RHAP,≤ 0.2
21,TIIA,≤ 0.2
22,APSV,≤ 0.2
23,HMQC,≤ 0.2
24,LRDK,≤ 0.2

row,Variant,one-hybrid fitness for binding NBS DNA
1,SENT,≤ 0.2
2,LQVS,≤ 0.2
3,PPFG,≤ 0.2
4,RSHK,≤ 0.2
5,QQTP,≤ 0.2
6,QQTR,0.648
7,QQTD,≤ 0.2
8,QQTN,≤ 0.2
9,QQTC,≤ 0.2
10,QQTS,0.433
11,QQTH,0.264
12,QQTT,0.464
13,QQTF,≤ 0.2
14,WSIE,≤ 0.2
15,GCAR,≤ 0.2
16,RQSC,≤ 0.2
17,YATR,≤ 0.2
18,SEFT,≤ 0.2
19,STWN,≤ 0.2
20,SNPF,≤ 0.2
21,LHCS,≤ 0.2
22,CNGF,≤ 0.2
23,FEEV,≤ 0.2
24,LQET,≤ 0.2

row,Variant,one-hybrid fitness for binding NBS DNA
1,RARS,0.564
2,RAIS,≤ 0.2
3,RANS,0.484
4,RADS,≤ 0.2
5,RANH,≤ 0.2
6,RARN,≤ 0.2
7,RAWS,0.262
8,RARH,0.306
9,RAYS,0.423
10,DPHT,≤ 0.2
11,NPRM,≤ 0.2
12,HYCF,≤ 0.2
13,GLER,≤ 0.2
14,NTPI,≤ 0.2
15,RRQH,0.447
16,RRQD,≤ 0.2
17,RRQS,0.69
18,RCQH,0.228
19,RCQG,≤ 0.2
20,RSQG,≤ 0.2
21,RRQP,≤ 0.2
22,RRQG,0.377
23,RRQN,0.322
24,PGAA,≤ 0.2

row,Variant,one-hybrid fitness for binding NBS DNA
1,NLQS,≤ 0.2
2,HATK,≤ 0.2
3,WPRM,≤ 0.2
4,LVQN,≤ 0.2
5,DLGR,≤ 0.2
6,GFTS,≤ 0.2
7,EYKR,≤ 0.2
8,QYVP,≤ 0.2
9,QYVR,0.381
10,QYKR,0.99
11,QYVN,≤ 0.2
12,NYKR,≤ 0.2
13,KYYF,≤ 0.2
14,SYTG,≤ 0.2
15,PAEC,≤ 0.2
16,TFLC,≤ 0.2
17,RTER,0.262
18,RTYR,0.522
19,RTGR,0.622
20,RPWR,≤ 0.2
21,RCWR,0.405
22,RSWR,0.27
23,RTRR,0.818
24,RTIR,0.354

row,Variant,one-hybrid fitness for binding NBS DNA
1,RTGH,0.271
2,RTPR,0.208
3,RTGP,≤ 0.2
4,RTRD,≤ 0.2
5,WHGR,≤ 0.2
6,SVYC,≤ 0.2
7,DNYS,≤ 0.2
8,AQDG,≤ 0.2
9,RTCR,0.53
10,RTCD,≤ 0.2
11,RTSR,0.576
12,RTDR,0.282
13,RTSF,≤ 0.2
14,RTNP,≤ 0.2
15,RTCN,≤ 0.2
16,RTHG,≤ 0.2
17,RTSC,≤ 0.2
18,RTNR,0.744
19,RTHR,0.631
20,RTHM,≤ 0.2
21,MTRH,≤ 0.2
22,GPMF,≤ 0.2
23,VYNT,≤ 0.2
24,NQFD,≤ 0.2

row,Variant,one-hybrid fitness for binding NBS DNA
1,GLEG,≤ 0.2
2,DQKV,≤ 0.2
3,ATVV,≤ 0.2
4,THMM,≤ 0.2
5,RTWD,≤ 0.2
6,RTLH,≤ 0.2
7,RTWR,0.404
8,RTWP,≤ 0.2
9,RTLQ,≤ 0.2
10,RTLR,0.461
11,RTQR,0.575
12,RTQP,≤ 0.2
13,RTQN,≤ 0.2
14,QGED,≤ 0.2
15,DAQE,≤ 0.2
16,GQLV,≤ 0.2
17,RKAK,≤ 0.2
18,RKFH,0.212
19,RSFT,≤ 0.2
20,RCFT,0.423
21,RKAT,0.643
22,RKFD,≤ 0.2
23,RKAG,≤ 0.2
24,RPFT,≤ 0.2

row,Variant,one-hybrid fitness for binding NBS DNA
1,RKFT,0.437
2,ALQE,≤ 0.2
3,NTTI,≤ 0.2
4,VKDD,≤ 0.2
5,SFVF,≤ 0.2
6,WRVA,≤ 0.2
7,QKPR,0.271
8,QSIR,0.336
9,QRPN,≤ 0.2
10,QPIR,≤ 0.2
11,QCIR,0.476
12,QRIF,≤ 0.2
13,QRID,≤ 0.2
14,QKIH,≤ 0.2
15,QRPR,0.543
16,QRIR,0.686
17,QKIR,0.37
18,HKRE,≤ 0.2
19,TTVD,≤ 0.2
20,RYII,≤ 0.2
21,YVSR,≤ 0.2
22,VVAC,≤ 0.2
23,CQVS,≤ 0.2
24,GESL,≤ 0.2

row,Variant,one-hybrid fitness for binding NBS DNA
1,PASE,≤ 0.2
2,TQWR,≤ 0.2
3,YKER,≤ 0.2
4,SGPG,≤ 0.2
5,RSET,≤ 0.2
6,RKES,0.434
7,RKED,≤ 0.2
8,RKET,0.528
9,RSER,≤ 0.2
10,RKEN,≤ 0.2
11,RKER,0.475
12,RKEC,≤ 0.2
13,RKEP,≤ 0.2
14,TPNM,≤ 0.2
15,GAKV,≤ 0.2
16,PFSN,≤ 0.2
17,GRHM,≤ 0.2
18,ESQL,≤ 0.2
19,SDYT,≤ 0.2
20,TGQV,≤ 0.2
21,AFRG,≤ 0.2
22,AFCR,≤ 0.2
23,QMKD,0.313
24,QMVQ,0.283

row,Variant,one-hybrid fitness for binding NBS DNA
1,QMKN,0.4
2,QMVS,0.282
3,QMQQ,≤ 0.2
4,QMKQ,0.417
5,QMKI,0.322
6,QMKP,0.277
7,QMKF,0.3
8,QMKH,0.559
9,QMKS,0.668
10,QMKE,0.215
11,TPAD,≤ 0.2
12,RQKV,0.237
13,CAYF,≤ 0.2
14,LIRD,≤ 0.2
15,PIRV,≤ 0.2
16,QHDM,≤ 0.2
17,QPRM,≤ 0.2
18,QKRM,0.4
19,QTDM,≤ 0.2
20,QHQM,≤ 0.2
21,QTRM,0.562
22,QKDM,≤ 0.2
23,QCRM,0.505
24,QCYM,≤ 0.2

row,Variant,one-hybrid fitness for binding NBS DNA
1,QKYM,≤ 0.2
2,QHRM,0.379
3,QTYM,≤ 0.2
4,IVMP,≤ 0.2
5,STQT,≤ 0.2
6,NHEL,≤ 0.2
7,TDNM,≤ 0.2
8,IHYS,≤ 0.2
9,RIDA,≤ 0.2
10,LSVV,≤ 0.2
11,TPRN,≤ 0.2
12,NHPC,≤ 0.2
13,LYSC,≤ 0.2
14,GAPG,≤ 0.2
15,PSHR,≤ 0.2
16,RVAG,≤ 0.2
17,YGRN,≤ 0.2
18,AHAS,≤ 0.2
